Potency and affinity values are given separately. Inconclusive results are not listed. Where a call stands in place of a potency, no number is given. Active and inactive are the calls of the source.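 Rule for the calls, unless noted: active = a dose-response fit showing signal loss, with half-maximal concentration no higher than twice the top tested dose; inconclusive = flat fit between 30% and 70% signal loss, or poor fit; inactive = the rest.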
Columns and labels:
[1] = Cryptococcus neoformans growth inhibition, dose response, Alamar Blue, cherry-picks (AID 686998;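 active = falling signal with fitted half-maximal potency no higher than twice the top valid tested dose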)
[2] = HepG2 cell cytotoxicity, dose response, cytotoxicity control, cherry-picks, set 2 (AID 687002)
[3] = HeLa cell cytotoxicity, dose response, cytotoxicity control, ATP luminescence, cherry-pick samples (AID 687004;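 active = a fitted half-maximal concentration no higher than twice the top valid tested dose, with signal falling as cells die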)
[4] = inducers of Cryptococcus neoformans cell lysis, dose response, AK release luminescence, cherry-picks (AID 687000;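 active = fitted dose curve reaches 40% lysis signal rise at or below the highest valid concentration tested for that sample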;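 note: luminescent detection of adenylate kinase leaking from lysed yeast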)

SMILES | outcome [1] | outcome [2] | outcome [3] | outcome [4]
CCCC(=O)Nc1ccc2c(c1)C(=O)N(C)C[C@H](OC)[C@@H](C)CN(C(=O)c1cccnc1)[C@H](C)CO2 | inactive | inactive | inactive | –
C[C@@H]1CN([C@@H](C)CO)C(=O)Cc2cc(NC(=O)c3ccncc3)ccc2O[C@H]1CN(C)Cc1ccncc1 | inactive | inactive | inactive | –
CCCN1C[C@H](C)[C@@H](OC)CN(C)C(=O)c2cc(NC(=O)c3cccc(F)c3)ccc2OC[C@@H]1C | inactive | inactive | inactive | –
CO[C@H]1CN(C)C(=O)c2cc(NC(=O)C3CC3)ccc2OC[C@@H](C)N(Cc2cncnc2)C[C@H]1C | inactive | inactive | inactive | –
C[C@@H]1CCCCO[C@@H](CN(C)C(=O)Nc2cccc3ccccc23)[C@@H](C)CN([C@H](C)CO)C(=O)c2cc(NS(=O)(=O)c3ccccc3)ccc2O1 | inactive | inactive | inactive | –
COCC(=O)N(C)C[C@H]1Oc2ncc(-c3ccccc3F)cc2C(=O)N([C@@H](C)CO)C[C@H]1C | inactive | inactive | inactive | –
O=C(Cc1ccccc1)N[C@H]1C=C[C@@H](CC(=O)N2CCOCC2)O[C@@H]1CO | inactive | inactive | inactive | –
N#Cc1ccc(C23CC4(C2)[C@H](CN(Cc2ccc(C(F)(F)F)cc2)[C@@H]4c2ccccc2)C3c2ccc(C(F)(F)F)cc2)cc1 (stereo partly specified) | inactive | inactive | inactive | –
COCCNC(=O)C[C@@H]1C[C@H]2c3cc(NC(=O)C4CCOCC4)ccc3O[C@H]2[C@H](CO)O1 | inactive | inactive | inactive | –
Cc1ccccc1NC(=O)C(=O)NCCCN1CCCC1=O | inactive | inactive | inactive | –
C[C@H](O)C#Cc1ccc2c(c1)O[C@H](CN(C)Cc1ccncc1)[C@H](C)CN([C@H](C)CO)S2(=O)=O | inactive | inactive | inactive | –
CC(C)NC(=O)N[C@H]1CC[C@@H](CCNC(=O)C2CC2)O[C@H]1CO | inactive | inactive | inactive | –
CCCNC(C)C(=O)Nc1ccccc1C (stereo unspecified) | inactive | inactive | inactive | –
CNC[C@@H]1OCCCC[C@@H](C)Oc2ccc(NC(=O)Nc3ccc4c(c3)OCO4)cc2C(=O)N([C@H](C)CO)C[C@@H]1C | inactive | inactive | inactive | –
O=C(NC1CCCCC1)N[C@H]1C=C[C@@H](CC(=O)N2CCOCC2)O[C@@H]1CO | inactive | inactive | inactive | –
COc1ccccc1CNC(=S)NCc1ccc(Cl)cc1 | inactive | inactive | inactive | –
COc1ccc(NC(=S)NCc2ccc(Cl)cc2)c(OC)c1 | inactive | inactive | inactive | –

SMILES | outcome [1] | outcome [2] | outcome [3] | outcome [4]
Cc1noc(C)c1NC(=O)Nc1ccc2c(c1)C(=O)N([C@@H](C)CO)C[C@H](C)[C@H](CN(C)CC1CCCCC1)O2 | inactive | inactive | inactive | –
COc1cccc(NC(=O)N2C[C@H](O)COC[C@H]3O[C@@H](CC(=O)NCc4ccccc4F)CC[C@@H]32)c1 | inactive | inactive | inactive | –
C[C@H]1CN([C@@H](C)CO)C(=O)c2cc(-c3ccc(F)cc3)cnc2O[C@@H]1CN(C)CC1CCCCC1 | inactive | inactive | inactive | –
CCCC(=O)N1CCC1(C)C(=O)Nc1ccc(C)cc1 (stereo unspecified) | inactive | inactive | inactive | –
CC(C)NC(=O)N(C)C[C@H]1OCCCC[C@H](C)Oc2ccc(NC(=O)c3ccccc3)cc2C(=O)N([C@@H](C)CO)C[C@@H]1C | inactive | inactive | inactive | –
CC(C)NC(=O)Nc1ccc2c(c1)CC(=O)N([C@@H](C)CO)C[C@@H](C)[C@H](CN(C)C(=O)Nc1ccc3c(c1)OCO3)O2 | inactive | inactive | inactive | –
CCc1ccc(C(=O)NC(=S)Nc2ccccc2N2CCOCC2)cc1 | – | inactive | inactive | inactive
CC(=O)c1sc(NC(=O)C2(F)C(F)(F)C(F)(F)C(F)(F)C(F)(F)C2(F)F)nc1C | – | inactive | – | inactive
Cc1ccc(-n2ncc3c(SCC(N)=O)ncnc32)cc1C | – | inactive | – | inactive
Cc1cccc(NC(=S)NN(Cc2ccccc2)c2ccccc2)c1C | – | inactive | – | inactive
COc1ccc(NC(=O)c2cn(C)c(=O)c3cc(OC)c(OC)cc23)c(OC)c1 | – | inactive | inactive | inactive
CCN(C(=O)CSc1ncnc2c1cnn2-c1ccccc1)C1CCS(=O)(=O)C1 (stereo unspecified) | – | inactive | inactive | inactive
C[C@H](CO)N1C[C@H](C)[C@H](CN(C)Cc2ccccc2)OCCCC[C@H](C)Oc2ccc(NS(=O)(=O)c3cccs3)cc2C1=O | inactive | inactive | inactive | –
COc1ccc(NC(=O)N(C)C[C@@H]2OCCCC[C@@H](C)Oc3ccc(NC(=O)Nc4ccc5c(c4)OCO5)cc3C(=O)N([C@@H](C)CO)C[C@H]2C)cc1 | inactive | inactive | inactive | –
Cc1ccc2cc(NC(=O)c3ccccc3)ccc2n1 | – | inactive | – | inactive
O=C(CC1CC1)N1[C@@H]2CN(S(=O)(=O)c3ccccc3)c3ccccc3[C@@H]2[C@@H]1CO | inactive | – | inactive | –
COC(=O)C1=C(C)N(Cc2ccc(Br)cc2)C(=S)NC1c1cccc(Br)c1 (stereo unspecified) | – | inactive | – | inactive

— PubChem BioAssay
